What all share (assay): Cytotoxic Profiling of Annotated Libraries Using Quantitative High-Throughput Screening (AID 1296008); further: nearly all actives have a fitted effect of over 60% in size
What all share (conditions): Five cell lines viability, CellTiter-Glo ATP luminescence, 48-72 h; max response: active compounds read low

One assay deals with HaCat. In outline:
(§1)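 Cytotoxicity was measured as CellTiter-Glo ATP luminescence, read after 10 min at room temperature. Compound treatment of the cells lasted 48 or 72 hr at 37 degrees Celsius in a qHTS format.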

The subject of another assay is KB-3-1. A digest of the protocol: as §1
A further assay concerns NIH3T3. In outline: as §1

SMILES strings stand for the structures. Inconclusive results are not listed. A number with no mark means an inactive call. The source made the active and inactive calls. The call rests on the fitted dose curve; in most records, active means well fitted inhibition curve with a large enough effect; inconclusive means small, poorly fitted or top-dose-only effect; inactive means flat fitted curve, though single readings scatter.

These results are taken from PubChem BioAssay (NCATS).
On the % scale 0 is the no-effect control and ±100 the full control effect; potency means the concentration at half of the fitted maximal effect.

Regarding `CC(C)c1cc(C(=O)N2CC[C@@H](NC(=O)C3CC3)C2)n[nH]1`, the max response was 0.869% in the assay with HaCat, 2.09% in the assay with KB-3-1 and -14.5% with NIH3T3.

Take `CSc1ccc(C(=O)N[C@@H]2CCCC[C@@H]2NC(=O)CNC(=O)c2cc(C(F)(F)F)ccc2NC(=O)NC(C)C)cc1`: the max response is -8.38% with HaCat, -4.76% in the assay on KB-3-1 and 0.151% in the assay with NIH3T3.

Consider `C[C@@H]1CC[C@@]2(OC1)O[C@H]1C[C@H]3[C@@H]4CC=C5C[C@@H](O)CC[C@]5(C)[C@H]4CC[C@]3(C)[C@H]1[C@@H]2C`, for which the max response in the assay on HaCat is 4.49%; in the assay on KB-3-1, -3.17%; with NIH3T3 it was -1.68%.

As to `COC(=O)N[C@H](C(=O)N1[C@@H]2CC[C@@H](C2)[C@H]1c1nc2ccc(-c3ccc4c(c3)C(F)(F)c3cc(-c5cnc([C@@H]6CCC7(CC7)N6C(=O)[C@@H](NC(=O)OC)C(C)C)[nH]5)ccc3-4)cc2[nH]1)C(C)C`, the max response in the assay on HaCat was -33.1%; with KB-3-1, -8.63%; with NIH3T3, -14.9%.

`C=C1C(=O)OC2C1C(O)CC1(C)C(O)CCC(C=O)C21` (centres undefined): the max response with HaCat was -11.8%; in the assay with NIH3T3, -0.523%. The compound was called inactive in the assay with KB-3-1.

Turning to `C(#Cc1nc2ncccc2nc1OCCN1CCCC1)c1ccccc1`, the Potency in the assay with HaCat is 5.8 µM (active); in the assay with KB-3-1, 8.2 µM (active); with NIH3T3, 5.17 µM (active).

In the case of `COc1c2c(c(C)c3c1C(=O)OC3)OC1(C)CC(O)C(C(C)(C)O)C(C)(CCC(=O)O)C1C2` (centres undefined), the max response in the assay with HaCat is -1.29%; in the assay on NIH3T3, 0.542%. For the same compound, in the assay on KB-3-1, the call was inactive.

`C[C@@H]1O[C@@H](O[C@H]2[C@H](O[C@H]3[C@H](O[C@H]4CC[C@@]5(C)C(CC[C@]6(C)C5CC=C5[C@@H]7CC(C)(C)CC[C@]7(C(=O)O[C@@H]7O[C@H](CO)[C@@H](O[C@@H]8O[C@@H](C)[C@H](O)[C@@H](O)[C@H]8O)[C@H](O)[C@H]7O)CC[C@]56C)C4(C)C)OC[C@H](O)[C@@H]3O)O[C@H](CO)[C@@H](O)[C@@H]2O)[C@H](O)[C@H](O)[C@H]1O` (some centres undefined): the max response is 4.4% in the assay on HaCat and 0.585% with NIH3T3. Besides, the compound was classed as inactive in the assay on KB-3-1.
